Screens: PubChem BioAssay, The Scripps Research Institute Molecular Screening Center
ssDAF12 agonist = S. stercoralis DAF-12 nuclear receptor activators, primary screen, cell-based, luminescence, HEK293, GRIP1 co-expression, lit1-tk-luc. AID 652126, 2013. activation, % at 6.8 µM. Nuclear hormone receptor DAF-12 (Strongyloides stercoralis). HEK293 ssDAF-12/GRIP1 lit1-tk-luc reporter; % of 3 µM dafachronic acid response. 1% of 370,000 active;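 active = activation above the mean over all tested compounds plus 3 SD, cut at about 0.9% in these data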;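 also: 0% = DMSO-only wells and 100% = 3 µM delta7-dafachronic acid wells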
DAX1 inh-1 = DAX1 (NR0B1) inhibitors, primary screen, cell-based, HEK293, Gal4-DAX1, luciferase luminescence; Nuclear receptor subfamily 0 group B member 1 (Homo sapiens), P51843; HEK293 Gal4-DAX1 luciferase reporter; inhibition, % at 6.75 µM; 0.99% of 340,000 active;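 active = inhibition above the mean over all tested compounds plus 3 SD, cut at about 4.2% in these data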;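 also: 0% = DAX1-transfected cells with DMSO and 100% = empty-vector control cells with DMSO; inhibition shows as a rise in luminescence from relieved DAX1 repression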
Target sequence (P51843 207-470 limits assumed): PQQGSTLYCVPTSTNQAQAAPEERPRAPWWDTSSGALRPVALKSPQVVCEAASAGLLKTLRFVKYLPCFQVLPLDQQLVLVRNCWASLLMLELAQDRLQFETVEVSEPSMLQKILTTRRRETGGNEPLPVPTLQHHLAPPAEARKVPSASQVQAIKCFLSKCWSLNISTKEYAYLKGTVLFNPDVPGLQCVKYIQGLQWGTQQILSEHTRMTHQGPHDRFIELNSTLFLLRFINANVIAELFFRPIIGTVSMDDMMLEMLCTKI
DAX1 inh-2 = DAX1 (NR0B1) inhibitors on StAR promoter, primary screen, cell-based, luminescence, SF-1 (NR5A1), full-length DAX-1; inhibition, % at 6.8 µM; 1.1% of 370,000 active; AID 652010, 2013; HEK293T StAR-luciferase reporter, SF-1/DAX-1 repression relief;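 active = inhibition above the mean over all tested compounds plus 3 SD, cut at about 3.6% in these data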;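 also: 0% = DAX-1 cells with DMSO and 100% = cells lacking DAX-1 with DMSO; higher inhibition means more luminescence from relief of DAX-1 repression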
hcDAF-12 act = H. contortus DAF-12 nuclear receptor activators, primary screen, cell-based, luminescence, HEK293, lit1-tk-luc reporter | activation, % at 6.8 µM | AID 652067, 2013 | HEK293 hcDAF-12 lit1-tk-luc reporter; 0% DMSO, 100% Δ7-dafachronic acid | 1.4% of 370,000 active;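 active = activation above the mean of all tested compounds plus 3 SD, cut at about 5.5% in these data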;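 also: 100% = response to 3 µM Δ7-dafachronic acid high control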
hgDAF-12 ag = H. glycines DAF-12 receptor agonists, primary screen, cell-based, luminescence, HEK293, GAL4 fusion, UAS-luciferase; Nuclear hormone receptor DAF-12 (Heterodera glycines), GAL4 fusion; HEK293 GAL4-hgDAF12 UAS-luciferase reporter, agonist luminescence; normalized to butyrate control; activation, % at 6.8 µM; 1.8% of 370,000 active; AID 687014, 2013;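 active = activation above a cutoff set at the mean of all screened compounds plus 3 SD, cut at about 10% in these data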;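 also: 0% = DMSO wells and 100% = sodium butyrate wells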
Numbers without * were called inactive; x = no result shown. Hits are enriched below; roughly 4.1% of the tested compounds scored in any of these assays.

SMILES	ssDAF12 agonist	DAX1 inh-1	DAX1 inh-2	hcDAF-12 act	hgDAF-12 ag
CC(=O)Cc1nsc(Nc2ccc3c(c2)OCCO3)n1	0.2	2.1	0.9	2.2	11.6*
O=C(NCc1ccccc1)C(c1ccccc1)n1c(=O)c(-c2ccco2)nc2ccccc21 (centres undefined)	-1.0	x	-0.3	-2.5	-1.8
Cc1cccc(-n2nnc(C(=O)Nc3ccc(F)cc3)c2N)c1	-0.2	0.9	2.4	3.4	11.6*
COc1ccc(S(=O)(=O)Nc2ccncc2)c(C)c1C	-0.9	-0.4	0.6	-1.4	-1.8
CC(C)(C)N(Cc1cn(CC2CCCCC2)nn1)S(=O)(=O)c1ccc(F)cc1Br	-1.6	x	-0.8	-1.0	0.7
COc1ccc(C(=O)Cc2ccc3c(c2)OCO3)c(O)c1	1.4*	1.3	3.0	3.5	9.4
CC(C)C[C@H](NC(=O)c1nccs1)C(=O)N1CCC[C@H]1C(=O)NCc1ccccc1	-1.3	x	-0.5	-1.6	2.5
CCCCc1nc2cc(C(=O)N3CCCC3)ccc2o1	-0.7	1.2	4.0*	0.8	3.5
O=C1OCCN1C(=O)[C@H]1[C@H](c2ccc(Cl)cc2)C(c2ccc(F)cc2)=NN1c1ccccc1	-1.2	-0.5	3.8*	0.9	2.6
COc1ccc(OC)c(NC(=O)c2cc3c(=O)n4ccccc4nc3n2C)c1	-1.3	0.5	1.1	-0.8	3.6
O=C(C(c1ccccc1)c1ccccc1)N(Cc1ccco1)C1CCS(=O)(=O)C1 (centres undefined)	-0.9	0.6	-0.2	-1.9	-3.5
O=C(O)c1[nH]c2ccccc2c1NS(=O)(=O)Cc1ccccc1	0.2	2.5	-0.9	6.0*	0.9
Cc1ccc(C2(COC(=O)C(C)C)CO2)c(OC(=O)C(C)C)c1 (centres undefined)	-1.7	4.6*	0.2	0.4	2.3
O=C(Cn1ncc(N2CCOCC2)c(Cl)c1=O)c1ccc(Cl)cc1	-1.3	5.4*	-0.3	-0.5	-0.3
CCOC(=O)COc1ccccc1C1Nc2ccccc2C(=O)N1c1cccc(Cl)c1 (centres undefined)	-1.4	0.6	2.6	2.1	12.0*
NC(=O)C1CCN(C(=O)CCc2nc3ccccc3c(=O)[nH]2)CC1	-1.1	0.0	1.8	-0.4	-2.0
c1ccc(Cn2cnc3ccccc32)cc1	-0.6	2.3	2.0	2.7	12.9*
O=C(N/N=C/c1ccc(N2CCOCC2)cc1)c1ccc(O)cc1	-1.5	1.3	0.7	-1.1	0.2
COc1ccccc1NC(=O)COC(=O)Cc1c[nH]c2ccccc12	0.3	0.2	1.2	6.3*	1.4
COC(=O)[C@]12C[C@H](CC(=O)NCCC(C)C)C(=O)N(Cc3ccco3)C1=C[C@H](C(C)C)O[C@@H]2C1CC1	-0.9	x	-0.1	-3.2	3.8
COc1ccc2ccccc2c1/C=N/n1cnnc1	0.3	-0.1	0.1	6.5*	4.6
O=c1c2cc(N3CCOCC3)ccc2[nH]c(=S)n1CCCN1CCCCCC1	-0.2	0.9	1.7	-0.6	0.7
COc1ccc(C(=O)Nc2cc(OC)nc(OC)n2)cc1	0.0	0.8	2.5	3.5	11.9*
CC(C)N1CCCCC(NC(=O)c2cccc(C(F)(F)F)c2)C1=O (centres undefined)	-1.2	x	-0.7	1.1	-4.8
O=C(CCc1ccccc1)Nc1cc2c(cc1C(=O)O)OCCCO2	-0.5	0.3	-0.8	-2.0	0.4
SMILES	ssDAF12 agonist	DAX1 inh-1	DAX1 inh-2	hcDAF-12 act	hgDAF-12 ag
O=C1CC(/C=C/c2ccccc2)=Nc2ccccc2N1	-1.1	1.1	0.7	-0.6	2.6
C/C(=N\NC(=O)c1ccc(Cl)cc1)c1cccnc1	-0.7	1.6	0.0	2.0	1.5
O=C(Cc1c[nH]c2ccccc12)Nc1ccc(Nc2cccnc2)c(-c2ccc(F)c(F)c2)c1	-1.0	x	-3.4	0.1	-5.6
COC(=O)[C@]12C[C@H](CC(=O)NCc3ccccc3)C(=O)N(Cc3cccc4ccccc34)C1=C[C@H](C(C)C)O[C@@H]2C1CC1	-1.4	x	-1.4	-0.5	4.4
Nn1c(SCC(=O)Nc2nccs2)nnc1-c1cc(-c2ccccc2)n[nH]1	-0.6	x	1.2	2.5	11.2*
Cc1ccc2nc(C3CCCCC3)[nH]c2c1	0.0	4.7*	2.4	2.3	11.6*
COc1cc(/C=C(/C(=O)c2cccs2)c2nc3ccccc3[nH]2)ccc1O	-0.8	-1.8	-2.6	1.7	10.8*
COc1cccc(CC(NC(C)=O)C(=O)NC2CCN(c3nnnn3-c3ccccc3)CC2)c1 (centres undefined)	-1.2	4.3*	-0.1	-0.9	0.5
COc1ccc2oc(C(=O)OCC(=O)NCCc3ccccc3)c(C)c2c1	-0.7	0.4	-0.2	0.5	2.9
COC(=O)[C@]12C[C@H](CC(=O)N3CCCC3)C(=O)N(CCC3=CCCCC3)C1=C[C@H](COCc1ccccc1)O[C@@H]2C	-1.1	x	-1.1	-1.7	-1.3
Nc1ccc(C(=O)c2cccs2)cn1	0.5	0.9	0.2	5.8*	3.2
Cc1ccc(N(C(=O)CNC(=O)c2ccco2)C(C(=O)NC2CCCC2)c2cccnc2)cc1C (centres undefined)	-0.9	4.3*	-0.5	-0.6	-1.1
O=C(Nc1ccc2c(c1)OCO2)c1cc(C2CCCCN2S(=O)(=O)Cc2ccccc2)on1 (centres undefined)	-1.2	x	4.4*	3.8	10.9*
O=C(Cn1nnc2ccccc21)NCc1ccccc1	-0.7	3.0	1.4	2.8	10.8*
CCCN1Cc2cccc(C(=O)Nc3ccc4c(c3)OCCO4)c2C1=O	-0.5	4.6*	0.5	1.0	1.5
Nc1ncnc(N)c1N=Nc1ccccc1	-1.7	1.4	0.7	-2.2	0.3
CCOC(=O)CC[C@@H]1CC[C@]2(CCCN(Cc3cccs3)C2)O1	-0.2	x	1.0	-1.6	3.9
COc1cccc(/C=C2\SC(=S)N(CCC(=O)NNC(=O)c3ccccc3OC)C2=O)c1	1.0*	-0.4	0.5	4.7	2.0
Cc1cc(C(=O)OCC(=O)NCCc2ccccc2)c(C)o1	-1.2	5.1*	-0.2	3.8	-0.4
Cc1ccc(-n2c(Cc3cccs3)nnc2SCC(=O)Nc2ccc(OCc3ccccc3)cc2)cc1	-1.5	x	-2.1	0.1	1.9
CCCCc1nc2cc(C(=O)N3CCCCC3C(=O)OC)ccc2o1 (centres undefined)	-0.2	1.0	4.2*	-0.9	12.2*
Brc1ccc(/C=N/Nc2nc3ccccc3o2)cc1	1.9*	3.7	1.0	5.9*	11.5*
